Measured values as given in PubChem BioAssay (NCATS).
Records with an inconclusive call do not appear. Calls of active or inactive are those of the source. Calls follow the shape of the dose curve; as a rule, active = well fitted curve in the direction sought with a large enough effect; inconclusive = small, poorly fitted or top-dose-only effect, or another doubt; inactive = no such curve, though single readings can be large; an effect the other way counts as inactive or inconclusive.

How the values were obtained:
[1] = tested on: Zika virus NS2B-NS3 protease; test: Primary screen GU AMC qHTS for Zika virus inhibitors (AID 1347154);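 also: 0% = no-inhibitor control and -100% = no-enzyme control; nearly all actives have a fitted effect of over 70% in size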
How it was run: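 Unlinked Zika NS2B hydrophilic domain/NS3 protease domain noncovalent complex (25 nM final) in 10 mM Tris-HCl pH 8.0, 0.01% Tween 20, with AMC peptide substrate. Fluorescence (ex 340, em 450 nm) change over 15 min, room temperature; percent inhibition fitted to 4-parameter Hill equation.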

[2] = Primary qHTS for small molecule stabilizers of the endoplasmic reticulum resident proteome: Secreted ER Calcium Modulated Protein (SERCaMP) assay (AID 1508630); also: % is scaled to controls: 0 for no effect and ±100 for the full control effect
How it was run: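 GLuc-SERCaMP-expressing SH-SY5Y cells, pretreated 16 h with compound, are challenged with thapsigargin to empty ER calcium stores; after 4 h, coelenterazine is added directly to the medium and luminescence is imaged.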

[3] = NCATS anti-infectives library activity on HEK293 viability as a counter-qHTS vs the C. elegans viability qHTS (AID 1745854);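 also: HEK293 cells exposed to compounds for 24 hr before the viability read; % is scaled to controls: 0 for no effect and ±100 for the full control effect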
How it was run: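 Compounds were acoustically plated (several concentrations, 1:5, final up to 41.7 uM), then 1500 HEK293 cells added per well and incubated 24 hr at 37C, 5% CO2. CellTiter-Glo was added and luminescence read after 10 min.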

[4] = Viability counterscreen for antagonist of constitutive androstane receptor (CAR) against the NCATS DSHEA and TCM libraries (AID 1794837);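 also: compound exposure lasted 24 h before viability reading; 0% is about no effect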
How it was run: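 Counterscreen performed in a 1536-well qHTS format using HepG2-CYP2B6-hCAR cells; samples titrated in the presence of 48 uM CITCO, with viability measured fluorometrically (405/540 nm) after 24 h.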

[5] = Viability counterscreen for agonist of constitutive androstane receptor (CAR) against the NCATS DSHEA and TCM libraries (AID 1794838); also: 0% is about no effect
How it was run: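 Multiplexed counterscreen: after 24 h compound exposure with 0.75 uM PK11195, HepG2-CYP2B6-hCAR viability was quantified fluorimetrically (CellTiter-Fluor, 405/540 nm) prior to the ONE-Glo luciferase read.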

[6] = molecular target: Nuclear receptor subfamily 1 group I member 3 (Homo sapiens) (UniProt Q14994); test: Primary qHTS for agonist of constitutive androstane receptor (CAR) against the NCATS DSHEA and TCM libraries (AID 1794839);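 also: HepG2 cells expressing human CAR with a CYP2B6 reporter plus PK11195 antagonist; luciferase reporter luminescence read with ONE-Glo; 0% is about no effect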
How it was run: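 Concentration–response screen in HepG2-CYP2B6-hCAR cells under 0.75 µM PK11195; 24 h exposure; luminescent reporter signal with multiplexed fluorescent viability.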

[7] = HepG2 viability counterscreen (readout 2: ATP content) against the NCATS DSHEA and TCM libraries (AID 1794840);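 also: HepG2 cells exposed to substances for about 24 h; 0% is about no effect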
How it was run: (§1)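 After HepG2 cells attach for ~4 h, substances are added and incubated ~24 h at 37C, 5% CO2. GF-AFC fluorescence then CellTiter-Glo luminescence give protease and ATP readouts.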

[8] = HepG2 viability counterscreen (readout 1: protease activity) against the NCATS DSHEA and TCM libraries (AID 1794841);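 also: cells exposed to compounds for about 24 h before the protease read; 0% is about no effect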
How it was run: as §1

[9] = molecular target: Cytochrome P450 3A4 (Homo sapiens) (UniProt P08684); test: qHTS for inhibitors of CYP3A4 against the NCATS DSHEA and TCM libraries (AID 1919971);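 also: % is scaled to controls: 0 for no effect and ±100 for the full control effect; inhibition lowers luminescence from luciferin made by CYP3A4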
How it was run: (§2)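 Read-out is luminescence after P450-Glo detection (30 min, RT). Before that: 15 min compound–enzyme preincubation, then 30-45 min reaction with 1x NADPH regeneration solution, substrate concentration isoform-specific.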

[10] = molecular target: Cytochrome P450 2D6 (Homo sapiens) (UniProt P10635); test: qHTS for inhibitors of CYP2D6 against the NCATS DSHEA and TCM libraries (AID 1919972); also: % is scaled to controls: 0 for no effect and ±100 for the full control effect
How it was run: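 Luminescent P450-Glo read-out of CYP2D6 turnover of a luciferin substrate after NADPH-driven reaction of 30-45 min at room temperature. Compounds were first preincubated 15 min with enzyme at titrated concentrations; quinidine was the intraplate control.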

[11] = molecular target: Cytochrome P450 2C9 (Homo sapiens) (UniProt P11712); test: qHTS for inhibitors of CYP2C9 against the NCATS DSHEA and TCM libraries (AID 1919973);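 also: luminogenic pro-luciferin CYP2C9 substrate turned into luciferin with NADPH regeneration; series mostly up to about 34 µM; % is scaled to controls: 0 for no effect and ±100 for the full control effect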
How it was run: as §2

[12] = molecular target: Cytochrome P450 2C19 (Homo sapiens) (UniProt P33261); test: qHTS for inhibitors of CYP2C19 against the NCATS DSHEA and TCM libraries (AID 1919974)
How it was run: as §2

[13] = KB-3-1 P-gp reporter qHTS against the NCATS DSHEA and TCM libraries (AID 1919975); also: 0% is about no effect
How it was run: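 Cell viability qHTS: 500 KB-3-1 cells/well, substances in titration, ~72 h, 37C; luminescent CellTiter-Glo read.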

[14] = molecular target: Cytochrome P450 1A2 (Homo sapiens) (UniProt P05177); test: qHTS for inhibitors of CYPIA2 against the NCATS DSHEA and TCM libraries (AID 1919976)
How it was run: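 CYP1A2 + luciferin substrate, 100 mM KPO4-type buffer; cmpd 15 min RT; 1x NADPH regen, 30-45 min RT dark; detection reagent 30 min RT; luminescence. Minus-enzyme wells as background; furafylline intraplate control.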

[15] = qHTS Counterscreen for compound interference against the NCATS DSHEA and TCM libraries (AID 1919978); conditions: firefly luciferase detection reagent interference, luminescence;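 also: compounds preincubated with 1 µM D-luciferin or buffer before detection reagent; % of control where 0% means no effect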
How it was run: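 Interference check: test samples were incubated with D-luciferin (final 1 uM) or buffer only for 15 min, room temperature, in a qHTS titration up to 39.8 uM, then developed with detection reagent and read by luminescence.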

[16] = Dual reporter qHTS for agonist of Pregnane X Receptor (hPXR) against the NCATS DSHEA and TCM libraries: Fluorescence readout (AID 1920058); also: 0% is about no effect
How it was run: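 HepG2 hPXR-Luc, 2000 cells/well, 5 h attach; cpds ~24 h, 37 °C/5% CO2; CellTiter-Fluor 1 h; fluor. Ex/Em 405/540 nm = viability.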

[17] = molecular target: Nuclear receptor subfamily 1 group I member 2 (Homo sapiens) (UniProt O75469); test: Dual reporter qHTS for agonist of Pregnane X Receptor (hPXR) against the NCATS DSHEA and TCM libraries: Luminescence readout (AID 1920059); also: 0% is about no effect
How it was run: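 hPXR-LucHepG2 cells in phenol red-free DMEM with 5% charcoal-stripped FBS, 2000 cells/well, attached 5 h, then exposed 24 h at 37C to compounds; rifampicin as positive agonist control (2.8 nM–92 uM). Luciferase luminescence read.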

[18] = molecular target: Nuclear receptor subfamily 1 group I member 2 (Homo sapiens) (UniProt O75469); test: Dual reporter qHTS for antagonist of Pregnane X Receptor (hPXR) against the NCATS DSHEA and TCM libraries: Luminescence Readout (AID 1920060);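 also: HepG2 cells carrying hPXR luciferase reporter stimulated with rifampicin at 2 µM; 0% is about no effect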
How it was run: (§3)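 Antagonist mode: rifampicin 2 uM final co-added with compounds to hPXR-LucHepG2 cells for 24 h at 37C. Viability by CellTiter-Fluor, Ex/Em 405/540 nm, 1 h; reporter by ONE-Glo luminescence.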

[19] = Dual reporter qHTS for antagonist of Pregnane X Receptor (hPXR) against the NCATS DSHEA and TCM libraries: Fluorescence Readout (AID 1920061); also: 0% is about no effect
How it was run: as §3

Nuclear receptor subfamily 1 group I member 2 (Homo sapiens), sequence (O75469 whole entry, looked up): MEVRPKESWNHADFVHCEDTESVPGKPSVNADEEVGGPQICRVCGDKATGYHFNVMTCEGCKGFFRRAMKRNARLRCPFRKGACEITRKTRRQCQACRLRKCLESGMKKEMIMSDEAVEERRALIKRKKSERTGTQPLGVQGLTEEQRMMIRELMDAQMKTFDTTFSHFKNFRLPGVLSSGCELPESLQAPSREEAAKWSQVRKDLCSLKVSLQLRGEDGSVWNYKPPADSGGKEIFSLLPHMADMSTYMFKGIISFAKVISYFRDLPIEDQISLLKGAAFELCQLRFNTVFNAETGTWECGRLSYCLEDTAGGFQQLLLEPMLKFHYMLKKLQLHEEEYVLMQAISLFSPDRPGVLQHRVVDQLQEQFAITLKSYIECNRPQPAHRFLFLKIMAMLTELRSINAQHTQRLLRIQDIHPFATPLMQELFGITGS
Cytochrome P450 2C9 (Homo sapiens), sequence (P11712 whole entry, looked up): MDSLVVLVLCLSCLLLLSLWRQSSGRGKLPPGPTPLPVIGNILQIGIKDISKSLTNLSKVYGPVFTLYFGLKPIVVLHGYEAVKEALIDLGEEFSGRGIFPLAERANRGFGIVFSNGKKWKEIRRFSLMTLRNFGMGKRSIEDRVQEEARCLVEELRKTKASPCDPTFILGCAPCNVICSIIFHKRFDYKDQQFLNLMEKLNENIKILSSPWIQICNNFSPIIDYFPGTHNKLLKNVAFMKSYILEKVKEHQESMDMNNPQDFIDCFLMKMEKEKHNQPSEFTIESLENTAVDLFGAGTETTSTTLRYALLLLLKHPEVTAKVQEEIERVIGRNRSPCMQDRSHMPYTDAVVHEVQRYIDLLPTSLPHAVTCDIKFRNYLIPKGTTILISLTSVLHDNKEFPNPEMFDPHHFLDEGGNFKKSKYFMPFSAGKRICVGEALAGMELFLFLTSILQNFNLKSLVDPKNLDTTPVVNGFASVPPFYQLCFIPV
Cytochrome P450 2C19 (Homo sapiens), sequence (P33261 whole entry, looked up): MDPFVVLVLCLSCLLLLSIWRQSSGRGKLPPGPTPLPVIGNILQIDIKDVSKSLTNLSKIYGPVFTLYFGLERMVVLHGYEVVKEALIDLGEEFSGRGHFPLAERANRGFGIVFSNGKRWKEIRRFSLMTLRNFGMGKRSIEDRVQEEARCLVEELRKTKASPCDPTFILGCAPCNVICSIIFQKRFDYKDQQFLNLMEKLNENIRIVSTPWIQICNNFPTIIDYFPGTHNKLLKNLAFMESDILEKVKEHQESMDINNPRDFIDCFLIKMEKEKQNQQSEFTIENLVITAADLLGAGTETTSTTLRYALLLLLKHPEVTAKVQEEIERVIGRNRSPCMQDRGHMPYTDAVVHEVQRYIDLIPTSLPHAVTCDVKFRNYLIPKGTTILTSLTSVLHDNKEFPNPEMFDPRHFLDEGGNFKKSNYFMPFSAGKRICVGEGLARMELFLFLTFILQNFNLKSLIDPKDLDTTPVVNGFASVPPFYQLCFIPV
Cytochrome P450 2D6 (Homo sapiens), sequence (P10635 whole entry, looked up): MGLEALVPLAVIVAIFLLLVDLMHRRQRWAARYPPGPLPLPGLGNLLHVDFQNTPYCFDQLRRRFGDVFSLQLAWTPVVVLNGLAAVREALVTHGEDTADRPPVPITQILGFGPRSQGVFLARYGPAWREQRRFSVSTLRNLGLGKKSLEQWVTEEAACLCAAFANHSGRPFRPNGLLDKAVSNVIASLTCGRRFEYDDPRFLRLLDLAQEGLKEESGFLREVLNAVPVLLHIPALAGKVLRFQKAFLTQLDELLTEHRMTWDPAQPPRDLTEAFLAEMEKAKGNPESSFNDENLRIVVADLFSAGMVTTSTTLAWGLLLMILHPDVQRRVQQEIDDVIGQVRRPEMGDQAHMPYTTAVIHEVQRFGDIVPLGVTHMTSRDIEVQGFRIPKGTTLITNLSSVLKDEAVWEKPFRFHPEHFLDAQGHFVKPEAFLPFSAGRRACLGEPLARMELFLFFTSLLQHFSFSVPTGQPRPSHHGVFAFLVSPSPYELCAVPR
Cytochrome P450 3A4 (Homo sapiens), sequence (P08684 whole entry, looked up, canonical isoform): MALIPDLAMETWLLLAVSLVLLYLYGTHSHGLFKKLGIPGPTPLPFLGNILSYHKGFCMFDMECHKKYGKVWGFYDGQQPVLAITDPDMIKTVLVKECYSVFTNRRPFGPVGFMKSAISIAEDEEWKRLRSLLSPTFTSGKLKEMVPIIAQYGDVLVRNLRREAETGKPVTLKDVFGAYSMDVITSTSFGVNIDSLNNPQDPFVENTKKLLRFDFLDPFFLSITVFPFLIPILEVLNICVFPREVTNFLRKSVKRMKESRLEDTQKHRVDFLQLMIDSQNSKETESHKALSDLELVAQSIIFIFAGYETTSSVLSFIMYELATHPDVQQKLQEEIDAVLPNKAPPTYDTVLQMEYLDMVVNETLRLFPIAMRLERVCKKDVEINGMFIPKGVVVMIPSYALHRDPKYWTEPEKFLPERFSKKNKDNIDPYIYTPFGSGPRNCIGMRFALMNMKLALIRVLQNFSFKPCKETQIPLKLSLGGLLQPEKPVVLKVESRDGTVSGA
Cytochrome P450 1A2 (Homo sapiens), sequence (P05177 whole entry, looked up): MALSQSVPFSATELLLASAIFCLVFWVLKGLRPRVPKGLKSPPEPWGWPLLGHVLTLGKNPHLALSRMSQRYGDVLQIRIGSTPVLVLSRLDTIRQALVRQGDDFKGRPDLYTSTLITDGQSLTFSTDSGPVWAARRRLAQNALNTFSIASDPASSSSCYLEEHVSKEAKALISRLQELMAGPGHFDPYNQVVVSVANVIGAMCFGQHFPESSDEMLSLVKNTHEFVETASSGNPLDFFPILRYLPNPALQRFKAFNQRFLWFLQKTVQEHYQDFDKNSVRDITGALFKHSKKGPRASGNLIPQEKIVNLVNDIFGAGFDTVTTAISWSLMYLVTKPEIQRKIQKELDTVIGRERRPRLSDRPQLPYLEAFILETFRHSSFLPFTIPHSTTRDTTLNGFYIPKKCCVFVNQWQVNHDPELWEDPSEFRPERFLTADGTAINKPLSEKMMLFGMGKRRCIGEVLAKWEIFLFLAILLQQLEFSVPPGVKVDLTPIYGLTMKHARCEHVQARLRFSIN
Nuclear receptor subfamily 1 group I member 3 (Homo sapiens), sequence (Q14994 whole entry, looked up): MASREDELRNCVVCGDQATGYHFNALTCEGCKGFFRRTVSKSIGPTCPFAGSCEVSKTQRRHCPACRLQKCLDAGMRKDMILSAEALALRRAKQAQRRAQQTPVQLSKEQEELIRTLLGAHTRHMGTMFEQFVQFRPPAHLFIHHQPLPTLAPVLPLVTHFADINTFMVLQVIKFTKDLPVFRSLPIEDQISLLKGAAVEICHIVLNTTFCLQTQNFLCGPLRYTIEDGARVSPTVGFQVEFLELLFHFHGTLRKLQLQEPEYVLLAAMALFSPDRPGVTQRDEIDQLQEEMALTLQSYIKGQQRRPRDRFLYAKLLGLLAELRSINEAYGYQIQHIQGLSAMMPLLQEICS

OCCOCCN1CCN(Cc2cccc(Oc3ccccc3)c2)CC1
inactive: Potency [1] | Potency [2] | outcome [3]

CC/C=C\C/C=C\C/C=C\C/C=C\C/C=C\CCCCCC(=O)O
inactive: activity change, negative = inhibition [1] -1.57% [at 6.83 µM] | activity change, negative = inhibition [2] -17.3% [at 3.88 µM] | viability change, negative = cytotoxic [4] -12.7% [at 5 µM] | activity change, negative = cytotoxicity [5] -18.6% [at 5 µM] | activation [6] -16.7% [at 5 µM] | activity change, negative = cytotoxic [7] -0.254% [at 3.42 µM] | activity change, negative = inhibition [8] -1.31% [at 3.42 µM] | outcome [9] | activity change, negative = inhibition [10] -3.67% [at 4.27 µM] | Potency [11] | Potency [12] | activity change, negative = inhibition [13] -17.1% [at 3.26 µM] | outcome [14] | max response [15] 0.0363% | activation [16] -9.65% [at 5 µM] | activation [17] -6.56% [at 5 µM] | activity change, negative = inhibition [18] -29.3% [at 5 µM] | activity change, negative = inhibition [19] 2.07% [at 5 µM]
